From publication PMC4336329 (PLoS ONE, 2015)
About 14,000 (4.5%) of roughly 310,000 compounds showed an effect of 50% or more. Effects have a minus sign here. The sample as a whole holds a higher share of strong results than the screen did.

target: human ether-à-go-go-related gene (hERG) potassium channel (human, UniProt Q12809); experiment: primary screen, population patch clamp on CHO cells stably expressing hERG; higher = less effect of the substance
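Note: peak tail current of the secondary pulse compared with the same well before compound.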

human ether-à-go-go-related gene (hERG) potassium channel, sequence (Q12809 whole entry, looked up): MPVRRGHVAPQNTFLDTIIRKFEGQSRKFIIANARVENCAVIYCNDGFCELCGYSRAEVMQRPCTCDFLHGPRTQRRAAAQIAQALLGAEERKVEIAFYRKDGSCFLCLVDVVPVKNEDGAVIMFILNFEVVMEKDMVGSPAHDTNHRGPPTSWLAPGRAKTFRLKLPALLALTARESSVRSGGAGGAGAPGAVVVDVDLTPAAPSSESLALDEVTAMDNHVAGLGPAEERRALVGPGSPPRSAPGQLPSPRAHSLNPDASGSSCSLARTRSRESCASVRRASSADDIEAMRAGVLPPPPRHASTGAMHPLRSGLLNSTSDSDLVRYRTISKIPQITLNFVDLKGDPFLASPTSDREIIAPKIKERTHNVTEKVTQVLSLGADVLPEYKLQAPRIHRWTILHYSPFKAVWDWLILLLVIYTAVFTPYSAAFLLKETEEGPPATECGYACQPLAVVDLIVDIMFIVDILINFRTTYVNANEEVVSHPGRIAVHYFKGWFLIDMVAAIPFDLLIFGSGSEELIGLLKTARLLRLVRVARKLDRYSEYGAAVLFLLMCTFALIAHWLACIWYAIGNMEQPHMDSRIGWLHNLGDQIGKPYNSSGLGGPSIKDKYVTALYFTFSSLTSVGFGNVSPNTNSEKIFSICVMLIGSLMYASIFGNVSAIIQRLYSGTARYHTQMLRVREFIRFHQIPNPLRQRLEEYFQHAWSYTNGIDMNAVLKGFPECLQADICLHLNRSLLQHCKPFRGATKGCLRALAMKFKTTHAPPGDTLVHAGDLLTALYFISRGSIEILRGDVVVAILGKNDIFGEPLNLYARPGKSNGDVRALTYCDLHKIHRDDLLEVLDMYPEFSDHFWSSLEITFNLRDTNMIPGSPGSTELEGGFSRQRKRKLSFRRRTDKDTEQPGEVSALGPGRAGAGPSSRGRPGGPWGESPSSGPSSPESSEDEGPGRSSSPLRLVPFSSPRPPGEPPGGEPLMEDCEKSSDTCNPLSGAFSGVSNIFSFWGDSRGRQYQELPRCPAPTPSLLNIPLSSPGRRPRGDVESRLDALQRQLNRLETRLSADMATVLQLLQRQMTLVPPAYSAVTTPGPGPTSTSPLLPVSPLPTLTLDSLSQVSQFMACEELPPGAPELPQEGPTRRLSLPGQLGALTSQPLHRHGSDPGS

| SMILES | hERG current change (%, negative = inhibition) at 10uM [%] |
| --- | --- |
| CC(=O)Oc1ccc2c(=O)oc(-c3ccc([N+](=O)[O-])cc3)nc2c1 | 1.56 |
| Cc1nnc(SCC(=O)Nc2ccc(N3CCOCC3)cc2)n1-c1ccccc1 | -14.5 |
| O=C(O)CCC(=O)N1CCC(n2nnc3cc(C(F)(F)F)ccc32)CC1 | 10.5 |
| CCC1CCCCN1c1cc(C)nc2cc(-c3cccc(C)c3)nn12 (centres unmarked) | -1.65 |
| O=[N+]([O-])c1cccc(/C=N/NC2CCS(=O)(=O)C2)c1 (centres unmarked) | 11.9 |
| COCCn1c(=N)c(C(=O)NCCc2ccc(OC)cc2)cc2c(=O)n3cccc(C)c3nc21 | -84.8 |
| Oc1c(C(c2cccs2)N2CCN(c3ccccc3)CC2)sc2ncnn12 (centres unmarked) | -33.6 |
| CN1CCN(c2ccc(Cl)cc2NC(=O)c2cccc(S(=O)(=O)N(C)C)c2)CC1 | -36.9 |
| O=C(c1cc(C(=O)NCc2ccccc2)c(=O)n(Cc2ccccc2)c1)c1cc(Cl)ccc1O | -0.908 |
| CC(/C=C/c1ccco1)=N\NC(=O)c1cc(C)[nH]n1 | 5.55 |
| COc1ccc(Oc2cccc(Cl)c2CNC(=O)c2ccccc2C(=O)O)cc1 | 4.98 |
| CCN1CCCC(CO)(Cc2ccccc2)C1 (centres unmarked) | 13.3 |
| CCCCCOc1ccc(CSC2=NCCN2)cc1[N+](=O)[O-] | -80.2 |
| O=C(NCCNC(=O)c1ccccc1)c1ccccc1 | 2.89 |
| Cc1ccc(N2CCN(C(=O)c3cccs3)CC2)cc1C | 2.97 |
| Cc1ccc(CN2C(=O)CNC2=S)cc1 | 9.68 |
| Cl.O=C(CN1CCCCC1)c1ccc(F)cc1 | 1.94 |
| Cc1ccc(NC(=O)N2CCN(C/C=C/c3ccccc3)CC2)cc1 | -44.6 |
| Cc1cccc(-c2nnc(SCc3nc4ccccc4[nH]3)n2Cc2ccco2)c1 | -48.8 |

| SMILES | hERG current change (%, negative = inhibition) at 10uM [%] |
| --- | --- |
| OC(CN1CCC(Cc2ccccc2)CC1)C(F)(F)F (centres unmarked) | 5.97 |
| CCCc1nn(C)c2c(=O)[nH]c(-c3cc(S(=O)(=O)Nc4ccc(NC(C)=O)cc4)ccc3OCC)nc12 | -21.2 |
| COc1ccc(S(=O)(=O)N2CC(=O)Nc3ccccc32)cc1 | -6.04 |
| C=CCN(C(=O)Nc1ccc(Cl)cc1)C1CC(=O)N(c2ccc(OC)cc2)C1=O (centres unmarked) | -14.8 |
| CCCC(=O)N1CCN(c2nc3ccccc3s2)CC1 | -24.7 |
| C=CCn1c(O)c(N=NC(=O)c2cccnc2)c2cc(Br)ccc21 | -16.1 |
| CCCc1nnc(SCC(=O)N2CCCC2)n1Cc1ccco1 | 1.2 |
| Cc1cccc(C(=O)Nc2ccc(C(=O)Nc3ccc(O)cc3)cc2)c1 | 12.5 |
| Cc1ccc(C)c(CN2C(=O)CSc3ccc(C(=O)NCC(C)CN4CCC(C)CC4)cc32)c1 (centres unmarked) | -75.8 |
| COc1cc(OC)cc(C(=O)OCC(=O)NCCCc2ccccc2)c1 | 12.2 |
| CCOc1ccc2nc(SCC(=O)c3ccc(O)cc3O)sc2c1 | 14.5 |
| COc1cccc(Nc2nc(-c3cccs3)nc3ccccc23)c1 | 9.19 |
| O=C(CN1CCN(CCN2C(=O)c3cccc4cccc(c34)C2=O)CC1)c1ccc(F)cc1 | -42.4 |
| Cc1ccc2cc3c(NS(=O)(=O)c4cccc5nonc45)nn(CC(C)C)c3nc2c1 | 9.9 |
| CCC(=O)N(CCCN(C)C)c1nc(-c2cc(OC)ccc2OC)cs1.Cl | -37.3 |
| O=C(c1cccs1)N1CCCC(N2CCN(c3ccc(F)cc3)CC2)C1 (centres unmarked) | -65.7 |
| CC(=O)c1c(N2CCN(C(=O)c3ccco3)CC2)nc(=S)n(-c2ccccc2)c1C | -1.95 |
| CC(C)C(=O)Nc1ncc2c(n1)CC(c1cccs1)CC2=O (centres unmarked) | -17.3 |
| Cc1c(Br)c([N+](=O)[O-])nn1CC(=O)N1CCCc2ccccc21 | 2.48 |

| SMILES | hERG current change (%, negative = inhibition) at 10uM [%] |
| --- | --- |
| CC(C)(C)C(=O)NC(NC(=O)C(C)(C)C)c1ccc([N+](=O)[O-])cc1 | 8.18 |
| COc1cc(OC)cc(C(=O)N/N=C/c2ccc(OC)c(COc3ccc(F)cc3)c2)c1 | 6.62 |
| Cc1ccc(OCC(=O)N2CCC(N3CC(C)CC(C)C3)CC2)cc1 (centres unmarked) | -45.5 |
| COc1ccc(C(=O)N2CCN(c3nc4cc(C)ccc4cc3C#N)CC2)c(OC)c1 | -22.8 |
| COC(=O)[C@@]1(Cc2ccc(F)cc2)[C@H]2c3cc(C(=O)N(C)C)n(CCSCCO)c3C[C@H]2CN1C(=O)c1ccccc1 | -34.4 |
| CCn1cc(C(=O)NCc2ccncc2)c(=O)c2cc(F)c(N3CCN(C(=O)c4ccco4)CC3)cc21 | -66.4 |
| CN(C)/C=C/C(=O)c1ccc2noc(-c3cccc(F)c3)c2c1 | -50.2 |
| CC1(C)CC(=O)C=C(c2cccc3c2oc2ccccc23)C1 | -2.67 |
| O=C(NN1CC(=O)N(c2cc(Cl)cc(Cl)c2)CC1=O)c1sccc1Cl | -0.682 |
| O=C(OCc1nc2ccsc2c(=O)[nH]1)c1ccc(Cl)s1 | -5.59 |
| N=c1c(C(=O)NC2CCCCC2)cc2c(=O)n3ccccc3nc2n1Cc1ccccc1 | -69.8 |
| Cc1nonc1CC(=O)NC1CC(C)(C)Cc2c1cnn2-c1ccc(F)cc1 (centres unmarked) | -15.7 |
| CC(C)c1cccc(C(C)C)c1OCCCCN1CCCC1 | -22.7 |
| COCCn1c(SC(C)C(=O)NCC2CCCO2)nc2scc(-c3ccc(F)cc3)c2c1=O (centres unmarked) | -66.5 |
| COc1ccc(CNCc2cc(OC)ccc2OC)cc1.O=C(O)C(=O)O | -30.3 |
| COC(C(=O)Nc1ccnn1C1CCN(Cc2cnn(C(C)C)c2)CC1)c1ccccc1 (centres unmarked) | -2.06 |
| CCOC(=O)C1(Cc2cccc(OC)c2)CCN(C/C=C/c2ccc(OC)cc2)CC1 | -72.3 |
| O=C(c1cc(COc2cccc(C(F)(F)F)c2)on1)N1CCC(Oc2cccnc2)CC1 | -64.1 |
